Among the data in the antibiotic and cytotoxicity screens of Wong et al. (2023) are cytotoxicity call values, retold here.

Out of some 39,000 compounds screened, about 1,500 (3.8%) were called active. The entries come from a sample that favours actives as a whole.

The assay deals with HSkMC (human skeletal muscle cells). The assay can be described thus: cytotoxicity call (relative viability < 0.9). The note with it: 10 µM.
As for `CC(C)CC#Cc1ccc2c(c1)O[C@@H](CN(C)C(=O)Cc1ccccn1)[C@@H](C)CN([C@H](C)CO)S2(=O)=O`, the cytotoxicity call was “inactive”.

On to `Cc1noc(C)c1NC(=O)N(C)C[C@@H]1Oc2ccc(NC(=O)C3CC3)cc2C(=O)N([C@H](C)CO)C[C@H]1C`, for which the cytotoxicity call is “inactive”.

On to `C[C@@H]1CN([C@H](C)CO)C(=O)c2cccc(NC(=O)Nc3cccc4ccccc34)c2O[C@@H]1CN(C)S(=O)(=O)c1ccc(Cl)cc1`, for which the cytotoxicity call was “active”.

Take `C[C@H]1CN([C@@H](C)CO)C(=O)c2cccc(NC(=O)Nc3ccc4c(c3)OCO4)c2O[C@H]1CN(C)Cc1ccc(-c2ccccc2)cc1`: the cytotoxicity call is “inactive”.

For the compound `C[C@@H]1CN([C@@H](C)CO)C(=O)c2cc(NC(=O)Nc3ccc(C(F)(F)F)cc3)ccc2O[C@@H]1CN(C)C(=O)Nc1ccc(F)cc1`, the cytotoxicity call is “active”.

For `C[C@H](CO)N1C[C@H](C)[C@@H](CN(C)C(=O)C2CCCCC2)OCCCC[C@H](C)Oc2ccc(NS(=O)(=O)c3ccc(Cl)cc3)cc2C1=O`, the cytotoxicity call is “inactive”.

For the compound `CC(C)NC(=O)Nc1ccc2c(c1)CC(=O)N([C@@H](C)CO)C[C@H](C)[C@H](CN(C)C(=O)NC1CCCCC1)O2`, the cytotoxicity call is “inactive”.

For the compound `C[C@@H]1CCCCO[C@H](CN(C)C(=O)c2ccccc2)[C@@H](C)CN([C@@H](C)CO)C(=O)c2cc(NC(=O)c3ccccc3)ccc2O1`, the cytotoxicity call was “inactive”.

In the case of `C=CCN(Cc1ccccc1)C(=O)[C@@H]1N(CCOCCO)C(=O)[C@@H]2[C@H](C(=O)O)[C@@H]3C=C[C@@]21O3`, the cytotoxicity call is “inactive”.

For `COc1ccc(S(=O)(=O)Nc2ccc3c(c2)CC(=O)N([C@@H](C)CO)C[C@@H](C)[C@@H](CN(C)Cc2ccc(-c4ccccc4)cc2)O3)cc1`, the cytotoxicity call was “inactive”.

As for `C[C@H](CO)N1C[C@H](C)[C@@H](CN(C)C(=O)Nc2ccc(C(F)(F)F)cc2)Oc2ccc(NC(=O)Nc3ccc(F)cc3)cc2C1=O`, the cytotoxicity call is “inactive”.

As for `C[C@H]1CCCCO[C@@H](CN(C)C(=O)Nc2cccc3ccccc23)[C@@H](C)CN([C@@H](C)CO)C(=O)c2cc(NS(=O)(=O)c3cn(C)cn3)ccc2O1`, the cytotoxicity call is “active”.

As to `COCC(=O)N1C[C@H](C)[C@H](OC)CN(C)C(=O)c2cc(NC(=O)c3cc(C)on3)ccc2OC[C@@H]1C`, the cytotoxicity call was “inactive”.

Take `C[C@@H]1CN([C@H](C)CO)C(=O)c2cccc(NS(=O)(=O)c3ccc(Cl)cc3)c2O[C@H]1CN(C)C(=O)Nc1ccc(C(F)(F)F)cc1`: the cytotoxicity call is “inactive”.

Take `COc1oc(C(=O)NC2CCCCC2)c(-c2ccc(Cl)cc2)c1S(=O)(=O)c1ccccc1Cl`: the cytotoxicity call is “inactive”.

Regarding `COc1ccc(C#Cc2ccc([C@H]3[C@H]4CN(S(=O)(=O)c5cn(C)cn5)CCCCN4[C@H]3CO)cc2)cc1`, the cytotoxicity call is “inactive”.

For the compound `Cc1noc(C)c1S(=O)(=O)N(C)C[C@H]1Oc2ccc(NC(=O)Cc3ccccc3)cc2CC(=O)N([C@@H](C)CO)C[C@H]1C`, the cytotoxicity call was “inactive”.

For the compound `C[C@@H]1CCCCO[C@@H](CN(C)S(=O)(=O)c2cn(C)cn2)[C@H](C)CN([C@@H](C)CO)C(=O)c2cc(NS(=O)(=O)c3ccc(F)cc3)ccc2O1`, the cytotoxicity call is “inactive”.

Turning to `C[C@@H]1CN([C@@H](C)CO)C(=O)Cc2cc(NS(=O)(=O)c3ccc(Cl)cc3)ccc2O[C@H]1CN(C)Cc1ccc(Oc2ccccc2)cc1`, the cytotoxicity call was “active”.

Turning to `C[C@H]1CCCCO[C@@H](CN(C)S(=O)(=O)c2cccs2)[C@@H](C)CN([C@@H](C)CO)C(=O)c2cc(NC(=O)C3CCCCC3)ccc2O1`, the cytotoxicity call is “inactive”.

In the case of `C[C@H]1CN([C@@H](C)CO)C(=O)c2cccc(NC(=O)Nc3ccc4c(c3)OCO4)c2O[C@@H]1CN(C)Cc1ccc(Cl)c(Cl)c1`, the cytotoxicity call is “inactive”.

Consider `CN(C)CC(=O)N1[C@@H]2Cn3c(cccc3=O)[C@H]1[C@@H](C(=O)NCc1ccccc1)[C@@H]2CO`, for which the cytotoxicity call was “inactive”.

As for `COc1ccc(CN(C)C[C@H]2OCCCC[C@H](C)Oc3ccc(NC(=O)Nc4ccc(C(F)(F)F)cc4)cc3C(=O)N([C@@H](C)CO)C[C@H]2C)cc1`, the cytotoxicity call was “active”.

As for `Nc1ncnc2c1ncn2[C@@H]1O[C@H](COP(=O)(O)O)[C@@H](O)[C@H]1O`, the cytotoxicity call is “inactive”.

`C[C@H](CO)N1C[C@H](C)[C@H](CN(C)S(=O)(=O)c2ccc(C(F)(F)F)cc2)OCc2ccccc2-c2ccccc2C1=O`: the cytotoxicity call was “inactive”.

Turning to `CCc1nc2ccc(C(=O)NCc3ccc4c(c3)OCO4)cn2c1N(CC)Cc1cccc(Br)c1`, the cytotoxicity call was “inactive”.

`C[C@H](CO)N1C[C@H](C)[C@@H](CN(C)C(=O)Nc2cccc3ccccc23)Oc2ccc(NC(=O)Nc3ccccc3)cc2C1=O`: the cytotoxicity call is “inactive”.

As to `COCC(=O)N1C[C@@H](C)[C@H](OC)CN(C)C(=O)c2ccc(NC(=O)Nc3cccc(F)c3)cc2OC[C@@H]1C`, the cytotoxicity call is “inactive”.

Take `CCC[C@@H](O)C#Cc1cnc2c(c1)C(=O)N([C@H](C)CO)C[C@H](C)[C@H](CN(C)Cc1ccc3c(c1)OCO3)O2`: the cytotoxicity call was “inactive”.

With `C[C@@H]1CCCCO[C@@H](CN(C)Cc2ccc3c(c2)OCO3)[C@@H](C)CN([C@H](C)CO)C(=O)c2cc(NC(=O)Nc3ccc(C(F)(F)F)cc3)ccc2O1`, the cytotoxicity call is “inactive”.

`C[C@H]1CCCCO[C@H](CN(C)Cc2ccc(Cl)c(Cl)c2)[C@@H](C)CN([C@@H](C)CO)C(=O)c2cc(NC(=O)Nc3ccc(F)cc3)ccc2O1`: the cytotoxicity call was “inactive”.

On to `C[C@@H]1CN([C@@H](C)CO)S(=O)(=O)c2ccc(Br)cc2O[C@@H]1CN(C)C(=O)c1cnccn1`, for which the cytotoxicity call is “inactive”.

`C[C@@H]1CCCCO[C@@H](CN(C)C(=O)Nc2ccc3c(c2)OCO3)[C@@H](C)CN([C@@H](C)CO)C(=O)c2cc(NC(=O)NC3CCCCC3)ccc2O1`: the cytotoxicity call was “inactive”.

In the case of `Cc1noc(C)c1NC(=O)Nc1ccc2c(c1)CC(=O)N([C@H](C)CO)C[C@@H](C)[C@@H](CN(C)C(=O)Nc1cccc3ccccc13)O2`, the cytotoxicity call is “inactive”.

For the compound `COc1ccc(S(=O)(=O)Nc2ccc3c(c2)CC(=O)N([C@@H](C)CO)C[C@H](C)[C@@H](CN(C)S(=O)(=O)c2ccc(C)cc2)O3)cc1`, the cytotoxicity call is “inactive”.

As for `C[C@@H]1CN([C@H](C)CO)C(=O)c2cc(NS(=O)(=O)c3ccc(F)cc3)ccc2O[C@@H]1CN(C)Cc1ccc(-c2ccccc2)cc1`, the cytotoxicity call is “active”.

`COc1cccc(S(=O)(=O)Nc2ccc3c(c2)[C@@H]2C[C@H](CC(=O)N4CCCCC4)O[C@H](CO)[C@@H]2O3)c1`: the cytotoxicity call was “inactive”.

As for `CC1CCC2(OC1)OC1CC3C4CC=C5CC(O)CCC5(C)C4CCC3(C)C1C2C` (stereo not given), the cytotoxicity call was “inactive”.

Consider `C[C@@H]1CN([C@@H](C)CO)C(=O)c2cccc(NC(=O)Nc3ccc(C(F)(F)F)cc3)c2O[C@H]1CN(C)Cc1ccccc1`, for which the cytotoxicity call was “active”.

In the case of `O=C(NCC(F)(F)F)[C@@H]1[C@@H](CO)[C@@H]2Cn3c(cccc3=O)[C@H]1N2C(=O)C1CCC1`, the cytotoxicity call is “inactive”.

With `COc1ccc(S(=O)(=O)Nc2ccc3c(c2)C(=O)N([C@H](C)CO)C[C@H](C)[C@H](CN(C)Cc2ccc(Cl)c(Cl)c2)O3)cc1`, the cytotoxicity call was “inactive”.

Turning to `C[C@H](CO)N1C[C@H](C)[C@H](CN(C)Cc2ccc(-c3ccccc3)cc2)Oc2ccc(NC(=O)Nc3ccc(F)cc3)cc2CC1=O`, the cytotoxicity call is “active”.

On to `C[C@H]1O[C@@H](OC(=O)[C@]23CCC(C)(C)C[C@H]2C2=CC[C@H]4[C@@]5(C)CC[C@H](O[C@@H]6O[C@H](C(=O)O)[C@@H](O)[C@H](O[C@@H]7OC[C@@H](O)[C@H](O)[C@H]7O)[C@H]6O[C@@H]6O[C@H](CO)[C@H](O)[C@H](O)[C@H]6O)[C@@](C)(C=O)[C@@H]5CC[C@@]4(C)[C@]2(C)C[C@H]3O)[C@H](O[C@H]2O[C@@H](CO)[C@@H](O)[C@@H](O)[C@@H]2O)[C@@H](O)[C@H]1O[C@@H]1O[C@H](C)[C@@H](O[C@H]2OC[C@@H](O)[C@@H](O)[C@@H]2O)[C@H](O)[C@@H]1O`, for which the cytotoxicity call is “inactive”.

Consider `C[C@H]1CN([C@@H](C)CO)C(=O)c2cc(NC(=O)Nc3ccc(F)cc3)ccc2O[C@H]1CN(C)C(=O)Nc1ccc(C(F)(F)F)cc1`, for which the cytotoxicity call was “inactive”.

With `C[C@@H]1CCCCO[C@H](CN(C)Cc2ccc3c(c2)OCO3)[C@H](C)CN([C@@H](C)CO)C(=O)c2cc(NC(=O)Nc3cccc4ccccc34)ccc2O1`, the cytotoxicity call was “active”.
